Laboratory results as given in PubChem BioAssay (NCI).
Several values for one entry are separate records, joined by “and”; a condition that tells them apart may be missing. Identical values can stand only once. The panel holds about 83,000 compounds, 20% with a hit somewhere; the sample as a whole holds those more often.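 48-hour exposure, single concentration, 96-well plates; percent growth endpoint where 0 means no net growth. Active: below 10.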 Activity calls are given as the source filed them.

Tested on: MDA-MB-468 breast
Assay: NCI-60 one-dose screen, 48 h (100 = growth as untreated, 0 = no growth, -100 = all killed)
Conditions: 10 µM unless noted

Q: How did the growth turn out when `CC(=O)O.[In]` was run?
A: The growth was 101% (inactive).

Q: How did the growth turn out when `COc1cc2oc(-c3cccc(NC(=O)c4ccccc4)c3)cc(=O)c2c(OC)c1OC` was run?
A: Its growth is 84.2% (inactive).

Q: `COc1ccc(/C=C(\C#N)c2ccc([N+](=O)[O-])cc2)c2ccccc12` was tested. Which growth did it give?
A: The growth was 84.7% (inactive).

Q: With `O=C1c2ccccc2C(=O)c2c1ccc(C(Br)Br)c2[N+](=O)[O-]` as the compound, how does the growth read?
A: Its growth is -66.5% (active).

Q: Which growth does the source give for `O=C(Nc1cccc2ccccc12)c1cc2ccccc2cc1O` here?
A: The growth was -17.6% (active).

Q: Which growth does the source give for `COc1ccc(-c2nc3sc(-c4ccc(Cl)cc4)cn3n2)cc1` here?
A: Its growth is 33.4% (inactive).

Q: With `O=C(Nc1cccc(Cn2c(=O)[nH]c3ccc(Oc4ncccn4)cc3c2=O)c1)c1ccc(Cl)cc1` as the compound, how does the growth read?
A: Its growth is 16.8% (inactive).

Q: `COc1ccc(C(C)=O)cc1S(N)(=O)=O` was tested. Which growth did it give?
A: The growth was 99.4% (inactive).

Q: For `NS(=O)(=O)c1cc2c(cc1Cl)NC(C(Cl)Cl)NS2(=O)=O` (centres undefined), which growth is on record?
A: The growth was 101% (inactive) and 108% (inactive).

Q: Which growth does the source give for `C#CCOc1ccc2ncnc(Nc3ccc(NC(=O)C=C)cc3)c2c1` here?
A: The growth was -22.3% (active).

Q: `CN1C(=O)N(C)C2C1NN=c1s/c(=C\c3ccsc3)c(=O)n12` (centres undefined) was tested. Which growth did it give?
A: Its growth is 34.3% (inactive).

Q: How did the growth turn out when `O=C1COCCN1c1ccc(NCc2cn(Cc3cccc4ccccc34)c3ccccc23)cc1` was run?
A: The growth was -24.8% (active).

Q: With `CC(=O)[C@H]1CC[C@H]2[C@@H]3CCC4=CC(=O)C=C[C@]4(C)[C@H]3CC[C@]12C` as the compound, how does the growth read?
A: Its growth is 87.5% (inactive).

Q: With `FC(F)(F)c1ccccc1-c1cn2c(ccc3ccccc32)n1` as the compound, how does the growth read?
A: The growth was 105% (inactive).

Q: For `CN(CC(=O)N(Cc1ccc(C2CCCCC2)cc1)c1ccc(C(=O)NO)cc1)S(=O)(=O)c1c(F)c(F)c(F)c(F)c1F`, which growth is on record?
A: The growth was -36.3% (active).

Q: For `CCOC(=O)c1cnc2c(C)cccc2c1Nc1ccc(C(C)=O)cc1`, which growth is on record?
A: The growth was -71.2% (active).

Q: For `COc1ccc([N+](=O)[O-])c(/C=C/C(=O)c2ccccn2)c1`, which growth is on record?
A: Its growth is 74.4% (inactive).

Q: `CCCCn1c(=O)[nH]c(N)c(C(c2ccc(Cl)cc2)c2c(N)[nH]c(=O)n(CCCC)c2=O)c1=O` was tested. Which growth did it give?
A: Its growth is 10.1% (inactive).

Q: For `O=C(Nc1ccc([N+](=O)[O-])cc1Cl)c1cc(Cl)ccc1O`, which growth is on record?
A: The growth was -21.5% (active) and -24.3% (active).

Q: Which growth does the source give for `COc1ccc(C2NC(=O)c3cc4c(cc3N2)OCO4)cc1` (centres undefined) here?
A: Its growth is -1.6% (active).

Q: `Cc1ncc(C(=O)Nc2ccc(CN3CCN(C)CC3)c(C(F)(F)F)c2)cc1C#Cc1cnc(N)c2ccncc12` was tested. Which growth did it give?
A: The growth was -36.7% (active).

Q: How did the growth turn out when `Cc1ccc(-n2cc(/C=N/NC(=O)c3nc(N)n[nH]3)c(-c3ccc(S(C)(=O)=O)cc3)n2)cc1` was run?
A: Its growth is 105% (inactive).

Q: For `Cc1cc(Cl)cc(NS(=O)(=O)c2ccc(-c3cnc(C4CC4)o3)cc2)c1`, which growth is on record?
A: The growth was 11.3% (inactive).

Q: With `C[C@H](NC(=O)[C@@H]1CSSC[C@@H](NC(=O)Cc2nc3ccccc3cc2O)C(=O)NCC(=O)N1C)c1ccccc1` as the compound, how does the growth read?
A: The growth was 17.5% (inactive).

Q: For `O=C1/C(=C/c2ccccc2)CCc2nc3ccccc3c(/C=C/c3ccc(Cl)cc3)c21`, which growth is on record?
A: Its growth is 83.5% (inactive).

Q: With `COc1ccc(/C=N/NC(=O)c2cn(C3CC3)c3c(OC)c(N4CC5CCCNC5C4)c(F)cc3c2=O)cc1` (centres undefined) as the compound, how does the growth read?
A: Its growth is 89.4% (inactive).

Q: `O=C(CNC(=O)c1cccc2ccccc12)Nc1ccccc1Oc1ccc(O)cc1` was tested. Which growth did it give?
A: Its growth is 27.5% [5 µM] (inactive).

Q: With `Cc1cccc2cc(/C=C/C(=O)/C=C/c3ccc(Cl)cc3)c(=O)[nH]c12` as the compound, how does the growth read?
A: Its growth is 61.7% (inactive).

Q: How did the growth turn out when `CCN1C(=O)N(CC)C2C1NN=c1s/c(=C3\C(=O)N(C4CCCC4)c4ccccc43)c(=O)n12` (centres undefined) was run?
A: The growth was -43.2% (active).

Q: How did the growth turn out when `N=C(N)c1ccc(-c2ccc(-c3cccs3)o2)cc1` was run?
A: Its growth is -40.5% (active).

Q: For `COc1ccc(C2C=C(c3ccc(Cl)cc3)N=C3SC=CN32)cc1` (centres undefined), which growth is on record?
A: Its growth is 120% (inactive).

Q: Which growth does the source give for `O=c1oc2ccc(Cl)cc2cc1-c1cs/c(=N/N=C\c2ccc(Cl)cc2)n1/N=C/c1ccc(Cl)cc1` here?
A: Its growth is 114% (inactive).

Q: With `Cc1ccccc1N=C(N)Nc1ccccc1C` (tested in a mixture with another compound) as the compound, how does the growth read?
A: The growth was 87.1% (inactive).

Q: `O=C(Nc1nc2ccc(OC(F)(F)F)cc2s1)c1ccc(F)cc1` was tested. Which growth did it give?
A: Its growth is 21.1% (inactive).

Q: How did the growth turn out when `CCCCCCCCCCCCC1CCCC(C)C1` (centres undefined) was run?
A: Its growth is 111% (inactive).

Q: Which growth does the source give for `O=C(CN1CCN(c2cc3c(cc2F)c(=O)c(C(=O)O)cn3C2CC2)CC1)Nc1nc(-c2ccccc2)cs1` here?
A: The growth was 37.4% (inactive).

Q: With `O=C1COc2ccccc2C(=O)N1CCCCN1CCCCC1` as the compound, how does the growth read?
A: Its growth is 76.3% (inactive).

Q: Which growth does the source give for `CS(=O)(=O)OCC1NC(=O)C(COS(C)(=O)=O)NC1=O` (centres undefined) here?
A: Its growth is 87% (inactive) and 79.3% (inactive).

Q: Which growth does the source give for `COC(=O)Nc1nc2ccc(C(=O)c3ccccc3)cc2[nH]1` here?
A: Its growth is -13.7% (active).
